Screens (PubChem BioAssay)
Only some compounds are listed: those with a hit (about 3.5% of all), similar ones and a draw of the others.
TEAD-YAP inh: TEAD-YAP interaction inhibition, primary screen, TEAD-YAP interaction inhibitor project, luminescence, HEK-TIYL cells; TEAD-Gal4/YAP UAS-luciferase luminescence; inhibition, % at 9.12 µM; AID 1259422, 2018; 640,000 compounds, 1.4% hits; in the data active = inhibition above about 32%;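 also: 0% = median of test compound wells and 100% = reference inhibitor wells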
GPR151 activ: activators of human GPR151, primary screen, cell-based, PathHunter beta-arrestin, luminescence; 650,000 compounds, 1% hits; G-protein coupled receptor 151 (Homo sapiens), Q8TDV0; PathHunter beta-arrestin GPR151 cells; activation, % at 11.2 µM; in the data active = activation above about 4.9%;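 also: 0% = median of compound wells and 100% = cells with positive control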
Target sequence (Q8TDV0 whole entry, looked up): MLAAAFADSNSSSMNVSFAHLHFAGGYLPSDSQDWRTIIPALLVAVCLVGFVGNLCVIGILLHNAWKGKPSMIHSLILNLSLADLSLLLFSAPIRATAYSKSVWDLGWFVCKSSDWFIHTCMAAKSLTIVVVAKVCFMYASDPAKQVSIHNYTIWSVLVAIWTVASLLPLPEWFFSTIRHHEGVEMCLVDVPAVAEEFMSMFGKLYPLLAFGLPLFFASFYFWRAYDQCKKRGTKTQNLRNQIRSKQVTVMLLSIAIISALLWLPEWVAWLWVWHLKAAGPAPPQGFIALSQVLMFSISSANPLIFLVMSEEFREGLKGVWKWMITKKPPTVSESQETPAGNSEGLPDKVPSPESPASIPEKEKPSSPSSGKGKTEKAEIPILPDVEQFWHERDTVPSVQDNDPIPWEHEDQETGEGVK
FBW7 activator: FBW7 E3 ligase activators, primary screen, biochemical, AlphaScreen, human. F-box/WD repeat-containing protein 7 (Homo sapiens), Q969H0. AlphaScreen FBW7–phospho-cyclin E peptide binding, activator screen. normalized activity (activation), % at 26.1 µM. 650,000 compounds, 0.13% hits; in the data active = normalized activity above about 1.9%;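 also: purified mutant Fbw7 with reduced substrate affinity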
MITF inh: MITF inhibitors, primary screen, biochemical, AlphaScreen, human | AlphaScreen MITF homodimerization, bead proximity signal | inhibition, % at 2.6 µM | 650,000 compounds, 0.91% hits | AID 1259374, 2018; in the data active = inhibition above about 50%;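 also: 0% = vehicle wells with protein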
GPR151 conf act: GPR151 activators, triplicate retest, confirmation, cell-based, PathHunter beta-arrestin, luminescence. AID 1508609, 2020. 6,700 tested, under 10 active. GPR151 PathHunter beta-arrestin cells, 90 min; % of EA-reagent control over plate median. shares compounds with GPR151 activ. activation, % at 11.2 µM;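 active = mean percent activation across replicates above the confirmation screen cutoff of 4.91%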
GPR119 counter: GPR119 activators in beta-arrestin cells, counter-screen for GPR151 activator project, cell-based, PathHunter beta-arrestin, luminescence, triplicate | shares compounds with GPR151 activ | 90 min; 0 = compound-well median, 100 = enzyme-acceptor control | activation, % at 11.2 µM | 6,700 compounds, 0.3% hits | AID 1508611, 2020;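 active = mean percent activation in the counterscreen above 29.09%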;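 also: counterscreen on off-target GPR119 to flag nonselective hits from the GPR151 activator screen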
* marks the source's active call; other numbers are inactive results; . = no result given; ! = a repeat was not active.

SMILES	TEAD-YAP inh	GPR151 activ	FBW7 activator	MITF inh	GPR151 conf act	GPR119 counter
O=C1CCC(CCNCc2ccncc2)N1Cc1cccc(F)c1 (configuration not stated)	3	-1	0	16	.	.
CC(C(O)c1ccc(O)cc1)N1CCC(Cc2ccccc2)CC1 (configuration not stated)	-3	10*!	0	26	2	10
COCCN(Cc1cccc(Cl)c1)C(=O)c1nc2ccc(-c3cn[nH]c3)cc2s1	-31	6.2*	0	2	0	-7
O=C(CCl)N1CCc2ccccc2C1	12	1	0	10	.	.
COc1ccc(S(=O)(=O)NCCSC(C)(C)C)c(Cl)c1Cl	-3	8.6*	0	8	2	8
NS(=O)(=O)c1ccc(NC(=O)CSc2ccc([N+](=O)[O-])cn2)cc1	14	7.9*	0	2	-1	-9
O=C(Nc1cccc(C(=O)N2CCN(c3ccc(F)cc3)CC2)c1)c1ccccc1	2	5.6*	1	-5	1	0
NS(=O)(=O)c1ccc(N=Cc2ccc[nH]2)cc1	-5	-1	0	-2	.	.
Cc1cc2c(cc1C)NC(C(F)(F)F)=CC(c1cccs1)=N2	-6	1	0	-6	.	.
COc1ccc(-c2noc(Nc3ccc(Cl)cc3)n2)cc1	-21	8.2*	0	-2	0	-1
Cc1cc(C(=O)NC(C)C(=O)O)cc(C)c1[N+](=O)[O-] (configuration not stated)	2	5.0*	0	0	0	0
O=C(CCN1C(=O)C2C3C=CC(C3)C2C1=O)N1CCN(c2ccccc2F)CC1 (configuration not stated)	3	5.1*	0	13	0	-6
COc1ccc(C(=O)Nc2cc(Cl)ccc2Cl)cc1OC	-60	0	0	0	.	.
COc1cc([N+](=O)[O-])cc2sc(NC(=O)c3ccc(S(=O)(=O)N4CCc5ccccc54)cc3)nc12	-13	0	0	2	.	.
O=C(CCSc1ccccc1)Nc1nc(-c2ccccn2)cs1	31	0	0	-3	.	.
Cc1ccc(Oc2cccc(NC(=O)c3ccc(F)cc3F)c2)nn1	-11	-4	0	0	.	.
CCC1=Nc2cc(C(=O)NCCCN3CCOCC3)ccc2Sc2ccccc21	2	0	0	3	.	.
O=c1[nH]cc(Nc2ncc([N+](=O)[O-])cc2[N+](=O)[O-])c(=O)[nH]1	-3	0	0	-9	.	.
Cc1ccccc1CSc1nc(=O)n(CCCO)c2c1CCCC2	-1	-1	0	-4	.	.
Cc1cc(Nc2nccc(-c3cc(C#N)cc(N4CCOCC4)c3)n2)ccc1N1CCOCC1	-1	0	0	-5	.	.
CN(CC(=O)Nc1ccccc1F)S(=O)(=O)c1cccc2cnccc12	37*	5.4*	0	6	0	-6
CCOC(=O)c1ccc(-n2c(C)cn3c4c(=O)n(CCC(C)C)c(=O)n(C)c4nc23)cc1	10	5.1*	0	1	0	5
COc1ccc(Br)cc1CN1CCN(C(=O)c2ccccc2)CC1	8	0	0	43	.	.
O=C1NCC2=C1C(c1ccc(Br)cc1)Nc1ccccc1N2 (configuration not stated)	5	5.5*	0	8	0	11
CNC(=O)/C(=C/c1ccco1)NC(=O)c1ccc(C)cc1	12	1	0	2	.	.
SMILES	TEAD-YAP inh	GPR151 activ	FBW7 activator	MITF inh	GPR151 conf act	GPR119 counter
CCN(CC)c1nc(C)c([N+](=O)[O-])c(C)c1C(N)=O	-12	6.5*	0	-16	0	2
Cc1nc(C)c(CN2CCC(C(=O)Nc3ccc(Oc4cccnc4)cc3)CC2)nc1C	13	0	0	7	.	.
CC1CC(C)CN(S(=O)(=O)c2ccc(Sc3ccc(F)cc3)c(C(=O)NCCc3ccccc3)c2)C1 (configuration not stated)	13	1	0	19	.	.
COc1ccc(N=C2SC(CC(=O)Nc3ccc(OC)cc3OC)C(=O)N2C)cc1 (configuration not stated)	0	6.6*	0	-4	4	2
CC1(C)CC(=O)C2=C(C1)OC1=C(C(=O)CC(C)(C)C1)C2C=C(Cl)Cl	-9	6.6*	1	8	0	-10
NC(=O)c1cc(-c2ccc3c(c2)OCO3)no1	3	5.7*	0	0	-1	-1
O=C(N/N=C/c1ccccc1O)c1ccc(F)cc1	-34	0	0	27	.	.
COCC1CCCCN1Cc1c(C(=O)N2CCCN(C)CC2)nc2sccn12 (configuration not stated)	6	15*	0	3	0	6
O=C(On1c(-c2ccc(F)cc2)nc2ccccc2c1=O)c1ccc(Cl)cc1	-3	5.1*	0	3	1	13
COc1ccc2oc(-c3ccccc3)c(C(=O)Nc3nccs3)c2c1	4	6.2*	0	-11	0	-7
Fc1ccc(C2Nc3ccc(OC(F)(F)F)cc3C3C=CCC32)cc1 (configuration not stated)	2	0	0	8	.	.
COCCCNC(=O)CCc1c(C)nc2cc(-c3ccccc3)nn2c1C	-3	5.3*	0	-1	0	-1
CCCC(=O)Nc1cccc(Oc2ccc3c(c2)C(=O)NC3=O)c1	-4	6.0*	0	-9	-1	-8
CCCOc1ccc(C2C(C(=O)OC3CCCCC3)=C(C)NC3=C2C(=O)CCC3)cc1OC (configuration not stated)	17	7.2*	1	12	-1	-6
Cc1cn2c3c(=O)n(CC(N)=O)c(=O)n(C)c3nc2n1-c1ccc(Cl)cc1	3	5.7*	0	5	0	-4
Cc1ccc(N2C(=O)C3C4CCC(C4)C3C2=O)c(C)c1 (configuration not stated)	-6	-1	0	-8	.	.
Cc1ccc2c(c1)CC(C)N2S(=O)(=O)c1nnc(NC(=O)c2ccccc2F)s1 (configuration not stated)	3	8.5*	0	11	-1	-10
COc1ccc(-c2cncc(-c3cc(N4CCN(CCO)CC4)nc(C)n3)c2)cc1	6	7.1*	0	2	-1	-9
COC(=O)c1c(OCc2ccncc2)cc(=O)n2c1CCN(C(=O)c1ccccc1C)CC2	-17	5.1*	0	-19	1	-2
CCOc1ccc(C2=C/C(=C/c3cccc(OC)c3OC)C(=O)O2)cc1	6	-2	0	9	.	.
